Assays:
Assay in all cases: PBM binding z-score (relative to random genomic background probes); higher = stronger binding; sequences stand for … in GC…GCGATTGACAGCGTAGAATGAAGG
[1] = tested on: FXR:RXRa (NR concentration 270 nM, RXRa partner concentration 90 nM)
Method in brief: (§1)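 For binding z-scores, the reference was random background probes on custom Agilent 4×180K protein-binding microarrays. These arrays were incubated 1 h with ligand-free nuclear receptor dimers in PBS pH 7.4, 2% milk, 0.02% Triton X-100, 1 mM DTT, 0.2 mg/mL BSA and 0.4 mg/ml salmon testes DNA. Fluorescence was scanned after antibody detection of each partner (one per run) and regression-normalized.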

[2] = tested on: LXRa:RXRa (NR concentration 270 nM, RXRa partner concentration 90 nM)
Method in brief: as §1

[3] = tested on: LXRa homodimer (NR concentration 270 nM)
Method in brief: as §1

[4] = tested on: LXRb:RXRa (NR concentration 270 nM, RXRa partner concentration 90 nM)
Method in brief: as §1

[5] = tested on: LXRb homodimer (NR concentration 270 nM)
Method in brief: as §1

[6] = tested on: PPARa:RXRa (NR concentration 270 nM, RXRa partner concentration 90 nM)
Method in brief: as §1

[7] = tested on: PPARg:RXRa (NR concentration 180 nM, RXRa partner concentration 90 nM)
Method in brief: as §1

[8] = tested on: PPARg:RXRa 270nM:90nM, anti-RXR (NR concentration 270 nM, RXRa partner concentration 90 nM)
Method in brief: as §1

[9] = tested on: PPARg:RXRa 30nM:10nM, anti-RXR (NR concentration 30 nM, RXRa partner concentration 10 nM)
Method in brief: as §1

[10] = tested on: PPARg:RXRa 90nM:30nM, anti-RXR (NR concentration 90 nM, RXRa partner concentration 30 nM)
Method in brief: as §1

[11] = tested on: PPARg:RXRa DBDmut IVT, anti-RXR (DBD mutation: RXRa K156A/R161A, NR concentration 270 nM, RXRa partner concentration 90 nM)
Method in brief: as §1

[12] = tested on: PPARg:RXRa IVT, anti-PPARg (NR concentration 270 nM, RXRa partner concentration 90 nM)
Method in brief: as §1

[13] = tested on: PPARg DBDmut:RXRa IVT, anti-PPARg (DBD mutation: PPARg1 K132A/R137A, NR concentration 270 nM, RXRa partner concentration 90 nM)
Method in brief: as §1

[14] = tested on: PPARg DBDmut IVT, anti-PPARg (DBD mutation: PPARg1 K132A/R137A, NR concentration 270 nM)
Method in brief: as §1

[15] = tested on: PPARg homodimer (NR concentration 180 nM)
Method in brief: as §1

[16] = tested on: PXR:RXRa (NR concentration 270 nM, RXRa partner concentration 90 nM)
Method in brief: as §1

[17] = tested on: PXR homodimer (NR concentration 270 nM)
Method in brief: as §1

[18] = tested on: RARa:RXR (NR concentration 270 nM, RXRa partner concentration 90 nM)
Method in brief: as §1

[19] = tested on: RARa homodimer (NR concentration 270 nM)
Method in brief: as §1

[20] = tested on: RARb:RXRa (NR concentration 270 nM, RXRa partner concentration 90 nM)
Method in brief: as §1

| Sequence | PBM binding z-score [1] | PBM binding z-score [2] | PBM binding z-score [3] | PBM binding z-score [4] | PBM binding z-score [5] | PBM binding z-score [6] | PBM binding z-score [7] | PBM binding z-score [8] | PBM binding z-score [9] | PBM binding z-score [10] | PBM binding z-score [11] | PBM binding z-score [12] | PBM binding z-score [13] | PBM binding z-score [14] | PBM binding z-score [15] | PBM binding z-score [16] | PBM binding z-score [17] | PBM binding z-score [18] | PBM binding z-score [19] | PBM binding z-score [20] |
| --- | --- | --- | --- | --- | --- | --- | --- | --- | --- | --- | --- | --- | --- | --- | --- | --- | --- | --- | --- | --- |
| ATATGTAGGTTACATCCGGGGCATTCAGGCTATG | 0.427 | 2.23 | 0.412 | 1.16 | 1.07 | 3.19 | 5.17 | 4.28 | 1.77 | 3.18 | 7.46 | 7.35 | 2.05 | 1.15 | 0.96 | 1.14 | 0.659 | 0.992 | 0.476 | 1.26 |
| TTACCAAGGTGAAAGGTCGTGGATGCACGCCTTG | 3.68 | 3.62 | -0.0355 | 3.01 | -0.715 | 5.66 | 9.46 | 8.31 | 7.31 | 8.54 | 3.06 | 5.11 | 0.851 | -0.117 | 2.21 | 4.12 | 0.543 | 6.44 | 0.268 | 3.33 |
| TCATATAGGTAACTGCTAGGTGAAAGTCCGATCT | 1.07 | 1.19 | 0.0877 | 0.852 | -0.244 | 1.75 | 1.11 | 2.52 | 3.76 | 3.29 | 4.55 | 3.78 | 1.12 | 0.94 | 1.15 | 0.43 | 0.184 | 0.789 | 0.623 | 0.705 |
| CGTCCAAGGTCAATGCTAGGTCAGGGAAAGCATT | 6.82 | 5.42 | 2.86 | 4.1 | 0.919 | 5.17 | 4.49 | 4.52 | 1.47 | 3.37 | 2.8 | 4.06 | -0.00201 | -0.912 | 3.8 | 4.55 | 0.675 | 5.55 | 0.824 | 5.31 |
| CCTTACGGGTCACTCCAGGTTATAGCTTCGGAGT | 5.46 | 7.43 | 1.7 | 4.64 | 0.284 | 4.05 | 3.22 | 3.66 | 1 | 2.17 | 3.23 | 3.56 | 0.585 | 0.163 | 2.23 | 4.98 | 0.446 | 3.52 | 1.34 | 3.72 |
| TTACCAAGGTGAAAGCTCGTTGATGCACGCCTTG | 0.225 | -0.099 | -0.701 | -0.367 | -1.12 | 1.29 | 0.87 | 1.43 | 0.448 | 0.792 | 1.69 | 2.4 | 0.152 | -0.364 | -0.529 | -0.393 | -1 | 0.109 | -0.866 | 1.3 |
| ATCTCTAGGTAAAAGATCAGTGAATCCCGAGGAT | 0.18 | -0.223 | 0.0922 | -0.31 | 0.167 | 2.45 | 4.48 | 5.32 | 4.13 | 5.66 | 2.47 | 2.26 | 1.02 | 0.762 | 0.847 | -0.177 | -0.245 | 0.0916 | 0.407 | -0.0842 |
